Measured values: PubChem BioAssay AID640 (Columbia University Molecular Screening Center, 2007)
The whole screen tested about 96,000 compounds, of which about 200 (0.21%) were called active. The sample holds actives, similar compounds and a random draw of the others, so the mix is not that of the screen.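 Rule for the calls: active = inhibition at 2 µM at or above a set limit, the screen mean plus 3 SD (cut at about 24% in these data); inactive = the rest.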

The compounds below were run against Tyrosine-protein phosphatase non-receptor type 22 (Homo sapiens) (UniProt Q9Y2R2) (assay: blockers of human LYP enzyme activity – biochemical, DiFMUP fluorescence, 2 µM, primary screen (AID 640;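 note: 0% = DMSO with enzyme and 100% = enzyme fully blocked by orthovanadate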)). Details: recombinant LYP catalytic domain, at 2 µM, active compounds read high.
Chain of Tyrosine-protein phosphatase non-receptor type 22 (Homo sapiens) (Q9Y2R2 whole entry, looked up, the tested form may be a part): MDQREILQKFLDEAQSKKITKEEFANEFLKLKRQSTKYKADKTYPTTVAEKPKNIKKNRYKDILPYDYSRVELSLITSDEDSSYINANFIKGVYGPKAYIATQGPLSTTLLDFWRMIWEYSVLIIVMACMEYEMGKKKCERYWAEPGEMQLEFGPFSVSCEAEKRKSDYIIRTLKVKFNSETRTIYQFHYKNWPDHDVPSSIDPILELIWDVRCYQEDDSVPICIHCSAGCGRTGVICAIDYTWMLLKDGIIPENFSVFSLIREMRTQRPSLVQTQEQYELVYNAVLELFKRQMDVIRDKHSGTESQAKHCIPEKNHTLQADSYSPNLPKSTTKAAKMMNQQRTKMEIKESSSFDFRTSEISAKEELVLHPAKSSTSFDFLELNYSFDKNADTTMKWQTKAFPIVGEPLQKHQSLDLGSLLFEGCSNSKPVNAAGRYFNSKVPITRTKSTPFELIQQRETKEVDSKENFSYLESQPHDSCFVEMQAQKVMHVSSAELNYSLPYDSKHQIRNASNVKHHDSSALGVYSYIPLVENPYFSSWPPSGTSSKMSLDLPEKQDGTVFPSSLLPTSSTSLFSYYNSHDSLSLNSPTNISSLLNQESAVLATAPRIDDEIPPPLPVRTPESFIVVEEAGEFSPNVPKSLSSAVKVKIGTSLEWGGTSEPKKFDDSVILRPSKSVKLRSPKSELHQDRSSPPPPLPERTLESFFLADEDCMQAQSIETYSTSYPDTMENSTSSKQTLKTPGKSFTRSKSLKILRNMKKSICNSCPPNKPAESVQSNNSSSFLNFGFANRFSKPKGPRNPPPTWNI

inhibition, active:
c1ccc(-c2nccc(-c3ccc(-n4cnc5ccccc54)cc3)n2)nc1 39.8%, N#Cc1ccccc1CN1C(=O)S/C(=C/c2cccn2-c2cccc(C(=O)O)c2)C1=O 32.6%, O=C(Cn1c(-c2ccc(Cl)cc2)noc1=O)N1CCN(c2ccccc2F)CC1 27.2%, CSc1ccc(/C=N\NC(=O)COc2ccc(Cl)cc2Br)cc1 26.5%, CCCCCCc1cc2cc(-c3nnc(-c4cccc(OC)c4)o3)c(=O)oc2cc1O 30.9%

inhibition, inactive:
Cc1ccc(Cl)cc1NC(=O)COC(=O)C1CCCCC1 -5.7%, COc1ccc(OCC(=O)NN2Cc3ccccc3C2=N)cc1 8.2%, O=C(CC(O)(C(F)(F)F)C(F)(F)F)Nc1ccc(Cl)c(Cl)c1 -2.3%, Cc1ccc(-c2cc(C(=O)NCC3CCCO3)c3ccccc3n2)o1 (stereo not drawn) 2.7%, COc1ccc(Nc2cc(=O)oc3ccccc23)cc1 5%, Cc1ccc2nc(SC(C)C(=O)NCc3ccco3)[nH]c2c1 (stereo not drawn) -3.6%, CCOC(=O)c1[nH]c(C)c(C(=O)OCC(=O)N2c3ccccc3CC2C)c1C (stereo not drawn) 2.3%, O=C1N=C(N2CCOCC2)S/C1=C\C=C/c1ccccc1 0.2%, Cc1nc(NC(=O)CN(C)S(=O)(=O)c2ccc(Cl)cc2)sc1C 6.8%, Clc1ccccc1SCc1nc2ccccc2[nH]1 2.7%, O=C(Nc1ccon1)c1sc2ccccc2c1Cl -12.9%, CN1CCN(C(=O)Cn2c(C(F)(F)F)nc3ccccc32)CC1 1.3%, COc1cc(CNCc2cccs2)cc(Br)c1OC 1.7%, Cc1ccc(-c2nc3ccccc3[nH]2)cc1N 0.9%, CCOc1cccc(NC(=O)Cn2nc(-c3ccc4c(c3)OCCO4)ccc2=O)c1 7.6%, O=C(/C=C/NNC(=O)c1cccc(Br)c1)c1ccccc1 5.3%, CCSc1nnc(NC(=O)c2ccc(C)cc2)s1 -2.4%, O=[N+]([O-])c1ccc(N2CCN(S(=O)(=O)c3ccc4ccccc4c3)CC2)cc1NCc1ccco1 4.1%, c1ccc(CSc2ncnc3c2sc2nc(N4CCOCC4)c4c(c23)CCCC4)cc1 10.1%, CC(C)(C)NC(=O)CSC(=Nc1ccccc1F)NC#N 11.7%, Cc1ccc2c(Cl)c(C(=O)NCCCn3ccnc3)sc2c1 -1.4%, Cc1ccc(N2CCN(/N=C/c3cccs3)CC2)cc1 9.9%, COc1ccc2nc(SCC(=O)Nc3c(C)cc(C)cc3C)[nH]c2c1 -3.6%, CCSc1nnc(NC(=O)Cc2ccccc2OC)s1 15.4%, CCOC(=O)NNC(=O)c1ccc(Cl)cc1 -7.6%, Cc1nn(C(C)CC(=O)O)c(C)c1C (stereo not drawn) 7.9%, COC(=O)c1ccc(C2C(Oc3ccccc3C)C(=O)N2CCc2ccc(OC)c(OC)c2)cc1 (stereo not drawn) -11.5%, O=C(ON=C1CCN(S(=O)(=O)c2ccccc2)CC1)c1ccc(Cl)cc1 -19.3%, Cc1nc2ccccc2n1C(=O)N1CCOCC1 1.2%, c1ccc(-c2noc(-c3cccs3)n2)nc1 7.6%, CCC(=O)Oc1cccc(C(=O)Nc2ccc(-c3nnc(-c4ccco4)o3)cc2)c1 8.1%, COc1cccc(NC(=O)CN2CCN(c3nc(-c4cccc(OC)c4)cs3)CC2)c1 8.7%, COC(=O)C1=C(Nc2ccc(C)cc2)C=C(C)C(C(=O)OC)C1c1ccc(F)cc1 (stereo not drawn) -3.3%, CCCn1nnc(NC(=O)COc2ccc(CC)cc2)n1 14.5%, CCOc1c2ccc(C(=O)NC3CCCc4ccccc43)cc2nn1CC (stereo not drawn) -7.5%, O=Cc1c(N2CCN(c3cccc(Cl)c3)CC2)nc2ccccn2c1=O -12.5%, COc1ccc(S(=O)(=O)NCc2ccc(C(=O)N(C)Cc3ccco3)cc2)cc1 -6%, O=C(Nc1cccc2ncccc12)C(Cl)(Cl)Cl -4%, CC1(C)NC(=O)N(CCCCSc2ccc(Cl)cc2)C1=O 3.1%, COc1ccc(-n2cnc3cc(NCc4ccco4)ccc32)cc1 6.5%, O=C(Nc1ccccc1[N+](=O)[O-])C1C(c2ccccc2)=C1c1ccccc1 -0.6%, CCOC(=O)c1nc(Nc2ccc(C(=O)OC)cc2)c2ccccc2n1 1.7%, CON(C)S(=O)(=O)c1ccc2c(c1)NC(=O)C1CCCN21 (stereo not drawn) 6.3%, CCc1ccc2c(c1)C1(NN=C(c3ccccc3)S1)C(=O)N2 (stereo not drawn) 15.3%, Cn1c(=O)c2c(nc(N3CCOCC3)n2CCNC2=NCCC2)n(C)c1=O -6.1%, Cn1nnnc1SCC(=O)Nc1ccccc1C(=O)NC1CC1 11.6%, Cc1cc(/C=C2/SC(=O)N(CC(=O)OC(C)C)C2=O)c(C)n1C 9.2%, CC(C)OC(=O)CN1C(=O)C(=O)c2ccccc21 -2.8%, CCN1CCN(C(=O)/C=C\C(=O)O)CC1 -7%, O=C(CCCN1C(=O)c2ccccc2C1=O)Oc1ccc(Cl)cc1 4.1%, COc1ccc(Br)cc1CN1CCN(C(=O)c2cccc(OC)c2OC)CC1 0.1%, CC(=O)Oc1ccc(C(C)=O)c2c1OCCO2 -11.9%, CC(C)(C)NS(=O)(=O)c1ccc(NC(=O)NC2CCCCC2)cc1 13%, CCCCNCc1ccc(SC)cc1 -8.8%, Cc1cc2cc3c(N)[nH]nc3nc2cc1C -13.7%, CCOC(=O)C1=C(C)NC(SC)=NC1c1ccccc1 (stereo not drawn) -0.6%, O=C(CN1CCN(S(=O)(=O)c2ccc(Cl)s2)CC1)NCc1ccc(Cl)cc1 -18.4%, CCn1nc(C)c(NC(=O)/C=C/c2ccc(OC)c(COc3ccc(Br)cc3)c2)c1C 13.3%, CCOC(=O)c1c(NC(C)=O)sc2c(O)c(Br)ccc12 7.9%, CN(C)c1nc(N)nc(CSc2ccccn2)n1 -6.7%, COn1c(=O)c(=O)n(OC)c2ccccc21 3.4%, Cc1ccc2oc(=O)c3cnn(CC(=O)N(Cc4ccco4)C4CCCCC4)c3c2c1 3.6%, CCOc1ccc(N=C2NC(=O)S/C2=C\c2ccc(O)cc2)cc1 -3.4%, O=C(c1ccc2c(c1)OCO2)N1CCN(C(=O)c2ccco2)CC1 -5%, CCOC(=O)C1CN(S(=O)(=O)c2ccc(F)cc2)C1 8.4%, O=C(CSc1nc2ccccc2o1)N1c2ccccc2Sc2ccc(Cl)cc21 4.8%, O=C(Nc1ccccc1)O/N=C1\CCCCC1c1ccc([N+](=O)[O-])cc1[N+](=O)[O-] (stereo not drawn) -11%, Cc1ccccc1C(=O)N1CCC(C(=O)Nc2ccc(S(=O)(=O)N(C)C(C)C)cc2)CC1 3.5%, O=C(N/N=C/c1ccsc1)c1cc(O)cc(O)c1 4.4%, CCC(=O)NCCc1nc2ccccc2n1CC -1%, CCOC(=O)CN(Cc1ccc(OC)c(OC)c1)S(=O)(=O)c1ccc(OC)cc1 4.6%, O=C(Nc1ccc2sc3ccccc3c(=O)c2c1)c1ccccc1Cl 1.6%, CC(=O)c1c(C)[nH]c(C(=O)NCc2ccc(C)cc2)c1C 3.9%, Clc1ccc(C2=CSC3=Nc4cccc5cccc(c45)N23)cc1 13.9%, O=C1Nc2cc(Cl)c(Cl)cc2N(O)N1c1cc(Cl)cc(Cl)c1 -15.4%, O=S(=O)(NN=C1CCCCCCC1)c1ccc(Br)cc1 6.1%, CC1CCCCN1S(=O)(=O)c1ccc(C(=O)Nc2nnc(-c3cccs3)o2)cc1 (stereo not drawn) 17.2%, CC(C)(C)NC(=O)CN(Cc1cccs1)C(=O)CNS(=O)(=O)c1ccccc1 -1.7%, CC(C)n1c(-c2cccs2)nc2ccccc21 -3.5%, O=C(c1ccc(F)cc1)c1c[nH]c(C(=O)NCc2cccnc2)c1 -21.4%, COCC(=O)Nc1ccc(Br)cc1 -3.3%, O=C(CN(c1ccccc1)S(=O)(=O)c1ccc(Cl)cc1)Nc1ccccc1C(=O)N1CCCC1 3%, CCCCCCc1cc2cc(-c3nnc(-c4ccccc4)o3)c(=O)oc2cc1O 16%, CC(c1ccco1)N(C(=O)Nc1ccccc1)C1CCCCC1 (stereo not drawn) -2%, CCN1C(=O)/C(=C2/Sc3ccc(OC)cc3N2C)SC1=Nc1ccc(C)cc1 -28%, CCOC(=O)c1nc(C)n(-c2ccc(Cl)cc2Cl)n1 -1.3%, O=C(Oc1ccccc1)Oc1ccc2c(c1)oc(=O)c1ccccc12 -1.7%, O=C(c1ccc(CN2CCOCC2)cc1)N1CCN(c2ccccc2F)CC1 -7.2%, Cc1ccc(CN(C(=O)c2sc3ccccc3c2Cl)C2CCS(=O)(=O)C2)cc1 (stereo not drawn) 3.5%, N#CC1=C(N)N(c2ccc(F)cc2)C(=O)C1 7%, Cc1cc(C)c(NC(=O)CN2CCOCCOCCOCCOCC2)c(C)c1 3.4%, O=C(/C=C/c1ccccc1)N/C(=C/c1ccccc1)C(=O)Nc1ccccc1O 10%, Cc1cc(=O)oc2cc(OCC3CC(c4ccccc4Cl)=NO3)ccc12 (stereo not drawn) 0.4%, c1ccc2c(-c3nn4nnnc4c4ccccc34)cccc2c1 11.7%, COc1ccc(CCN2C(=O)C3CC=C(C)CC3C2=O)cc1OC (stereo not drawn) 3.1%, COc1cc(S(=O)(=O)N(Cc2cccs2)C2CC2)ccc1-n1cnnn1 -4.5%, CCOc1ccccc1NC(=O)C1CCCN(C(=O)Nc2ccccc2)C1 (stereo not drawn) -6%, O=C(Nc1cccc(NC(=O)c2ccco2)c1)c1cnccn1 -8.1%, CCCn1c(C(Cc2ccccc2)NC(=O)COC)nc2ccccc21 (stereo not drawn) -7.4%, O=C(/C=C/Sc1ncn[nH]1)c1ccc(Cl)cc1 -5.9%, O=C(CSc1ccccc1)Nc1ccc(NC(=O)c2ccco2)cc1 8.9%, COC(=O)CSc1nnc(-c2cccnc2)o1 4.2%, COc1ccc(C(C#N)Nc2ccccc2C)cc1 (stereo not drawn) 7.5%
